The text below walks through data of the supplement of paper PMC8047044.

Structures can show the parent of a compound that is named as a salt.

The subject of the assay is Neuro-2a. The experiment in a line: neurite formation score, plate-normalized to DMSO control mean 5.04 (score (0-8 scale)); higher = more or longer neurites. To be noted: 0.1 µM. The procedure:
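Neuro-2a mouse neuroblastoma cells in PLL-coated 96-well plates were pre-treated for 1 h in DMEM(+) with each kinase inhibitor at 0.1 µM, then switched to serum-free DMEM(-) with inhibitor to induce neurite outgrowth and fixed about 2-3 h later. Three blinded observers scored neurite formation from 0 (no neurites) to 8 (long neurites on almost all cells).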
`CN1CCC(CNc2ccc3ncc(-c4cccc(OC(F)(F)F)c4)n3n2)CC1` [SGI-1776 free base]: the neurite formation score came to 5.25.
Consider `Cc1cc(CN2CCN(c3c(Br)cnc4nc(-c5ccc(N6CCN(C)CC6)cc5)[nH]c34)CC2)no1`, for which the neurite formation score was 4.76.
To `CNC(=O)c1cc(Oc2ccc(NC(=O)Nc3ccc(Cl)c(C(F)(F)F)c3)cc2)ccn1` [Sorafenib Tosylate] belongs 3.54.
With `Cn1cc(-c2[nH]c3cc(NC(=O)[C@H](N)C4CCCCC4)cc4c3c2C=NNC4=O)cn1`, the neurite formation score was 4.25.
The result for `Cc1nc(N)sc1-c1ccnc(Nc2ccc(N3CCOCC3)cc2)n1` reads 4.58; that for `Cc1ccc(C(=O)Nc2ccc(CN3CCN(C)CC3)c(C(F)(F)F)c2)cc1C#Cc1cnc2[nH]ncc2c1`, 2.58.
`CCn1cc(-c2ccnc3[nH]c(-c4cccc(CN(C)C)c4)cc23)c(-c2ccc(NC(=O)N(C)C)cc2)n1` gave a neurite formation score of 5.25.
To `COc1ccc(Cl)cc1NC(=O)Nc1cc(C)nc2ccccc12` belongs 5.04.
The result for `CC(C)(C#N)c1ccc(N2C(=O)OCc3cnc4ccc(-c5cnc6ccccc6c5)cc4c32)cc1` reads 4.25; that for `COC(=O)Nc1nc2cc(C(=O)c3cccs3)ccc2[nH]1` [Nocodazole], 1.58; that for `COc1cc2ncnc(Nc3ccc(F)c(Cl)c3)c2cc1OCCCN1CCOCC1` [Gefitinib (ZD1839)], 4.88.
`C[C@@H]1CN(CC(=O)Nc2ccc3c(c2)Cc2cccc(-c4cc(=O)cc(N5CCOCC5)o4)c2S3)C[C@H](C)O1`: the neurite formation score was 5.21.
To `O=C(c1cccc(Cl)c1F)N1CCN(Cc2cccc(Nc3nccs3)n2)CC1` belongs 1.42; to `CC[C@@H]1C(=O)N(C)c2cnc(Nc3ccc(C(=O)NC4CCN(C)CC4)cc3OC)nc2N1C1CCCC1`, 4.58; to `Fc1cc(-c2cccc3ncc(-c4cnn(C5CCNCC5)c4)nc23)cc(F)c1CN1CCOCC1`, 4.09.
The result for `CC(C)Nc1cc(-c2c[nH]c(C(=O)N[C@H](CO)c3cccc(Cl)c3)c2)c(Cl)cn1` reads 4.76.
To `COc1cc2ncnc(Nc3ccc(F)c(Cl)c3)c2cc1NC(=O)/C=C/CN1CCCCC1` belongs 4.88; to `N=C(N)NCCC(=O)O` [3-Guanidinopropionic Acid], 4.75; to `CCCCCCCCCCCCCCCCOP(=O)([O-])OCC[N+](C)(C)C` [Miltefosine], 2.58.
The compound `COc1ccc(S(=O)(=O)N(CCO)c2ccccc2CN(C)C/C=C/c2ccc(Cl)cc2)cc1` [KN-93 Phosphate] gave a neurite formation score of 4.42.
The result for `COCCOc1ccc2c(c1)ncn2-c1ccc2cccc(N3CCC(N)CC3)c2n1` reads 5.08; that for `Clc1ccc(Nc2nnc(Cc3ccncc3)c3ccccc23)cc1` [Vatalanib (PTK787) 2HCl], 3.71.
To `CC(C)(O)CC(=O)NCCn1ccc2ncnc(Nc3ccc(Oc4cccc(C(F)(F)F)c4)c(Cl)c3)c21` belongs 4.42.
The result for `FC(F)c1nc2ccccc2n1-c1nc(N2CCOCC2)nc(N2CCOCC2)n1` reads 4.21.
In turn, `CN1CCN(c2ccc(OC(F)(F)F)c(Nc3ncc4c(n3)-c3c(c(C(N)=O)nn3CCO)CC4)c2)CC1` gave a neurite formation score of 4.42.
As for `O=C(NOCC1CC1)c1ccc(F)c(F)c1Nc1ccc(I)cc1Cl`, the neurite formation score came out at 4.71.
